{
  "source": "paper PMC5540273",
  "about": "(PLoS ONE, 2017);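 also: KINOMEscan kinase panel screen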",
  "data": [
    {"system": "T1, MLCK", "T1 construct": "gene MYLK3", "conditions": "concentration: 1 μM, replicates: in singlicate; n = 1", "units": {"%Inh": "%"}, "values": [
      {"smiles": "Cc1ccc(O)cc1Nc1ccnc2ccc(C(C)(C)C)cc12", "note": "[GW856805]", "%Inh": 4},
      {"smiles": "O=C(Nc1n[nH]c2nc(-c3ccccc3)ccc12)C1CC1", "note": "[SB-708999]", "%Inh": 62},
      {"smiles": "Fc1cc(Cl)ccc1Nc1ccnc2cc(-c3ccc(CN4CCOCC4)o3)ccc12", "note": "[GW560109]", "%Inh": 0},
      {"smiles": "Cc1ccc(Nc2ccnc(Nc3ccc(C)c(F)c3)n2)cc1O.Cl", "note": "[GW582868]", "%Inh": 24},
      {"smiles": "COc1ccc(NC(=O)c2ccoc2)cc1-c1ccc(C(=O)NCC2CC2)cc1", "note": "[GW810437]", "%Inh": 0},
      {"smiles": "Cn1cc(-c2cnc(N)c3c(-c4ccc5c(c4)CCN5C(=O)Cc4ccccc4)csc23)cn1", "note": "[GSK2593074]", "%Inh": 0},
      {"smiles": "Cc1ccc(NC(=O)c2ccc(Cl)c(Cl)c2)cc1-c1ccc(C(=O)Nc2ccncc2)cc1", "note": "[GSK1398460]", "%Inh": 0},
      {"smiles": "Cl.O=C(Nc1ccc(Oc2ccc3[nH]c(NC(=O)c4ccco4)nc3c2)cc1)Nc1cc(C(F)(F)F)ccc1F", "note": "[GW683134]", "%Inh": 15},
      {"smiles": "Nc1ncc(-c2cn[nH]c2)c2scc(-c3ccc4c(c3)CCN4C(=O)Cc3ccccc3)c12", "note": "[GSK2593067]", "%Inh": 6},
      {"smiles": "O=C(O)C(F)(F)F.O=c1[nH]ccc2nc(N[C@@H]3CCNC3)nc(Nc3ccc4c(c3)S(=O)(=O)CC4)c12", "note": "[GSK2181306]", "%Inh": 98.1},
      {"smiles": "COc1ccc(C2=C(Nc3cccc(O)c3)C(=O)NC2=O)cc1", "note": "[SB-390766]", "%Inh": 2},
      {"smiles": "CSc1ccc(NC2=C(c3ccc(Cl)cc3)C(=O)NC2=O)cc1", "note": "[SB-317658]", "%Inh": 29},
      {"smiles": "Cc1cccc(Nc2nc(N[C@H]3CCCC[C@H]3N)ncc2C(N)=O)c1.Cl", "note": "[GSK986310]", "%Inh": 13},
      {"smiles": "NCCC(NC(=O)c1cc(Br)c(-c2ccnc3[nH]ccc23)s1)c1ccccc1.O=C(O)C(F)(F)F.O=C(O)C(F)(F)F", "note": "(stereo not shown) [GSK1307810]", "%Inh": 85},
      {"smiles": "CN(c1ccc(NC(=O)Nc2cccc(Cl)c2)cc1)c1ccnc(N)n1.Cl", "note": "[GW830707]", "%Inh": 10},
      {"smiles": "Fc1cc(Cl)ccc1Nc1ccnc2cc(-c3ccc(CN4CCSCC4)o3)ccc12", "note": "[GW560106]", "%Inh": 5},
      {"smiles": "Cn1cc(-c2ccc3c(c2)CCN3C(=O)Cc2cc(F)cc(F)c2F)c2c(N)ncnc21", "note": "[GSK2634140]", "%Inh": 11},
      {"smiles": "CCn1cnc2c(NCc3ccccc3)ncnc21", "note": "[SKF-96418]", "%Inh": 0},
      {"smiles": "COC(=O)Nc1nc2ccc(Oc3ccc(CC(=O)Nc4cc(C(F)(F)F)ccc4F)cc3)cc2[nH]1", "note": "[GW680903]", "%Inh": 0},
      {"smiles": "Cl.Cl.NCC(NC(=O)c1cc(-c2cccnc2)c(-c2ccnc3[nH]ccc23)s1)c1ccccc1", "note": "(stereo not shown) [GSK1323434]", "%Inh": 51},
      {"smiles": "CN(c1ccc(NC(=O)N2CCN(CCCN3CCOCC3)CC2)cc1)c1ccnc(Nc2ccc(CS(C)(=O)=O)cc2)n1.Cl", "note": "[GW830899]", "%Inh": 0},
      {"smiles": "COc1cccc(-c2nc(-c3ccccc3)[nH]c2-c2ccncc2)c1", "note": "[SB-610250]", "%Inh": 0},
      {"smiles": "Cl.Cl.NC(CNC(=O)c1cc(Br)c(-c2ccnc3[nH]ccc23)s1)c1ccccc1", "note": "(stereo not shown) [GSK1322949]", "%Inh": 70},
      {"smiles": "O=C(Nc1n[nH]c2cc(-c3cccs3)ccc12)C1CC1", "note": "[SB-731284]", "%Inh": 71},
      {"smiles": "CN(c1ccc2c(c1)nc(NCc1ccccc1)n2C)c1ccnc(Nc2ccc(CS(C)(=O)=O)cc2)n1.Cl", "note": "[GW811603]", "%Inh": 0},
      {"smiles": "CCOc1nccc(-c2c(-c3ccc(F)cc3)ncn2C2CCNCC2)n1", "note": "[SB-249175]", "%Inh": 2},
      {"smiles": "CC(C)(C)c1ccc(C(=O)Nc2cn3cc(-n4ccnc4)ccc3n2)cc1", "%Inh": 19},
      {"smiles": "CNc1nccc(-c2ccc3c(N)n[nH]c3c2)n1", "note": "[GSK2206003]", "%Inh": 76}
    ]}
  ]
}
